# According to the supplement of paper PMC8728848:
# Only a selection was taken, and the strongest signals are over-represented in it overall.
# B1: HopZSSI-T (Helicobacter pylori), B5Z6D0 (protein)
# chain: MGSSHHHHHHSSGLVPRGSHMENLYFQGEDNGFFISAGYQIGEAAQMVKNTGELKKLSDTYENLSNLLTNFNNLNQAVTNASSPSEINAAIDNLKANTQGLTGEKTNSPAYQAVYLALNAAVGLWNVIAYNVQCGPGNSSQQSVTFEGQPGHNSSSINCNLTGYNNGVSGPLSIDNFKQLNQAYQVLQQALKQGVPVLNNTNQKIEVKVTTQTNGQSSKETTTTTTTNDAQTLLQEASKMIDVLTTNCPWVNHNPGQNGGAPWGLIRQECVSGFATEFSAVTSMIKNAQEIVTQAQSLNANQNNQNAPQDFNPYTSADRAFAQNMLNHAQAQAKILELADQMKKDLNTIPSQFITNYLAACRIDGTTPSQGVTNNTWGAGCAYVEETITALNNSLAHFGTQAEQIKQSELLARTILDFRGSLSTLNSTYNSITTTASNTPNSPFLKNLISQSTNPNNPGGLQAVYQVNQSAYSQLLSATQELGHNPFRRIGLISSQT
# Assays:
# Test in all cases: glycan array binding signal (z-score within array); higher = stronger binding
# Conditions in all cases: glycan notation: IUPAC condensed, linker removed
# [1] = target: Fuc(a1-2)Gal(b1-4)[Fuc(a1-3)]GlcNAc
# In short: (§1)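 Glycan array data were curated from 3228 arrays in the Consortium for Functional Glycomics database and kept only where the protein sequence was available. Glycan names were converted to IUPAC-condensed notation, and columns mapping to the same glycan were averaged. The binding signal is a within-array Z-score, averaged across arrays of the same protein sequence at different concentrations or buffers and across linkers. Negative Z-scores can be read as non-binding.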
# [2] = target: Fuc(a1-2)[Gal(a1-3)]Gal(b1-3)GlcNAc(b1-2)Man(a1-3)[Fuc(a1-2)[Gal(a1-3)]Gal(b1-3)GlcNAc(b1-2)Man(a1-6)]Man(b1-4)GlcNAc(b1-4)GlcNAc
# In short: as §1
# [3] = target: Fuc(a1-2)[Gal(a1-3)]Gal(b1-4)[Fuc(a1-3)]GlcNAc
# In short: as §1
# [4] = target: Fuc(a1-2)[GalNAc(a1-3)]Gal
# In short: as §1
# [5] = target: Fuc(a1-2)[GalNAc(a1-3)]Gal(b1-4)[Fuc(a1-3)]GlcNAc
# In short: as §1
# [6] = target: Fuc(a1-3)[Gal(b1-4)]GlcNAc(b1-2)Man(a1-3)[Fuc(a1-3)[Gal(b1-4)]GlcNAc(b1-2)Man(a1-6)]Man(b1-4)GlcNAc(b1-4)GlcNAc
# In short: as §1
# [7] = target: Fuc(a1-3)[Gal(b1-4)]GlcNAc(b1-2)Man(a1-3)[Fuc(a1-3)[Gal(b1-4)]GlcNAc(b1-2)Man(a1-6)]Man(b1-4)GlcNAc(b1-4)[Fuc(a1-6)]GlcNAc
# In short: as §1
# [8] = target: Fuc(a1-3)[Gal(b1-4)]GlcNAc(b1-4)Gal(b1-4)[Fuc(a1-3)]GlcNAc
# In short: as §1
# [9] = target: Gal(a1-3)Gal(b1-4)GlcNAc(b1-2)Man
# In short: as §1
# [10] = target: Gal(a1-3)Gal(b1-4)GlcNAc(b1-3)GalNAc
# In short: as §1
# Gal(b1-3)Gal(b1-4)GlcNAc = target: Gal(b1-3)Gal(b1-4)GlcNAc
# In short: as §1
# [11] = target: Gal(b1-3)GlcNAc(b1-2)[Gal(b1-3)GlcNAc(b1-6)]Man(a1-6)[Gal(b1-3)GlcNAc(b1-2)Man(a1-3)]Man(b1-4)GlcNAc(b1-4)GlcNAc
# In short: as §1
# [12] = target: Gal(b1-4)GlcNAc(b1-2)Man(a1-3)[Gal(b1-4)GlcNAc(b1-2)Man(a1-6)][GlcNAc(b1-4)]Man(b1-4)GlcNAc(b1-4)[Fuc(a1-6)]GlcNAc
# In short: as §1
# [13] = target: Gal(b1-4)GlcNAc(b1-3)Gal(b1-4)GlcNAc(b1-3)Gal(b1-4)GlcNAc(b1-3)Gal(b1-4)GlcNAc(b1-2)Man(a1-3)[Gal(b1-4)GlcNAc(b1-3)Gal(b1-4)GlcNAc(b1-3)Gal(b1-4)GlcNAc(b1-3)Gal(b1-4)GlcNAc(b1-2)Man(a1-6)]Man(b1-4)GlcNAc(b1-4)[Fuc(a1-6)]GlcNAc
# In short: as §1
# [14] = target: Gal(b1-4)GlcNAc(b1-3)Gal(b1-4)GlcNAc(b1-3)Gal(b1-4)GlcNAc(b1-3)Gal(b1-4)GlcNAc(b1-2)[Gal(b1-4)GlcNAc(b1-3)Gal(b1-4)GlcNAc(b1-3)Gal(b1-4)GlcNAc(b1-3)Gal(b1-4)GlcNAc(b1-6)]Man(a1-6)[Gal(b1-4)GlcNAc(b1-3)Gal(b1-4)GlcNAc(b1-3)Gal(b1-4)GlcNAc(b1-3)Gal(b1-4)GlcNAc(b1-2)Man(a1-3)]Man(b1-4)GlcNAc(b1-4)[Fuc(a1-6)]GlcNAc
# In short: as §1
# [15] = target: Gal(b1-4)GlcNAc(b1-3)Gal(b1-4)GlcNAc(b1-3)Gal(b1-4)GlcNAc(b1-3)Gal(b1-4)GlcNAc(b1-3)Gal(b1-4)GlcNAc(b1-2)Man(a1-3)[Gal(b1-4)GlcNAc(b1-3)Gal(b1-4)GlcNAc(b1-3)Gal(b1-4)GlcNAc(b1-3)Gal(b1-4)GlcNAc(b1-3)Gal(b1-4)GlcNAc(b1-2)Man(a1-6)]Man(b1-4)GlcNAc(b1-4)GlcNAc
# In short: as §1
# [16] = target: Gal(b1-4)GlcNAc(b1-3)Gal(b1-4)GlcNAc(b1-3)Gal(b1-4)GlcNAc(b1-3)Gal(b1-4)GlcNAc(b1-3)Gal(b1-4)GlcNAc(b1-2)Man(a1-3)[Gal(b1-4)GlcNAc(b1-3)Gal(b1-4)GlcNAc(b1-3)Gal(b1-4)GlcNAc(b1-3)Gal(b1-4)GlcNAc(b1-3)Gal(b1-4)GlcNAc(b1-2)Man(a1-6)]Man(b1-4)GlcNAc(b1-4)[Fuc(a1-6)]GlcNAc
# In short: as §1
# [17] = target: Gal(b1-4)GlcNAc(b1-6)GalNAc
# In short: as §1
# Gal4S6S(b1-4)GlcNAc = target: Gal4S6S(b1-4)GlcNAc
# In short: as §1
# GalNAc(b1-4)GlcNAc = target: GalNAc(b1-4)GlcNAc
# In short: as §1
# [18] = target: GalNAc(b1-4)GlcNAc(b1-3)GalNAc(b1-4)GlcNAc
# In short: as §1
# GalNAc4S6S(b1-4)GlcNAc = target: GalNAc4S6S(b1-4)GlcNAc
# In short: as §1
# GalNAc6S(b1-4)GlcNAc = target: GalNAc6S(b1-4)GlcNAc
# In short: as §1
# [19] = target: Glc(a1-4)Glc(a1-4)Glc(a1-4)Glc
# In short: as §1
# [20] = target: GlcNAc(a1-4)Gal(b1-4)GlcNAc
# In short: as §1
# [21] = target: GlcNAc(b1-2)Man(a1-3)[GlcNAc(b1-2)Man(a1-6)]Man(b1-4)GlcNAc(b1-4)[Fuc(a1-6)]GlcNAc
# In short: as §1
binder,measurement,setting,value
B1,glycan array binding signal (z-score),[1],-0.221
same,glycan array binding signal (z-score),[2],-0.111
same,glycan array binding signal (z-score),[3],0.174
same,glycan array binding signal (z-score),[4],-0.229
same,glycan array binding signal (z-score),[5],-0.057
same,glycan array binding signal (z-score),[6],-0.248
same,glycan array binding signal (z-score),[7],-0.378
same,glycan array binding signal (z-score),[8],-0.536
same,glycan array binding signal (z-score),[9],-0.247
same,glycan array binding signal (z-score),[10],-0.615
same,glycan array binding signal (z-score),Gal(b1-3)Gal(b1-4)GlcNAc,-0.409
same,glycan array binding signal (z-score),[11],0.014
same,glycan array binding signal (z-score),[12],-0.305
same,glycan array binding signal (z-score),[13],1.74
same,glycan array binding signal (z-score),[14],0.699
same,glycan array binding signal (z-score),[15],2.12
same,glycan array binding signal (z-score),[16],1.86
same,glycan array binding signal (z-score),[17],1.25
same,glycan array binding signal (z-score),Gal4S6S(b1-4)GlcNAc,-0.807
same,glycan array binding signal (z-score),GalNAc(b1-4)GlcNAc,2.32
same,glycan array binding signal (z-score),[18],0.498
same,glycan array binding signal (z-score),GalNAc4S6S(b1-4)GlcNAc,3.87
same,glycan array binding signal (z-score),GalNAc6S(b1-4)GlcNAc,9.12
same,glycan array binding signal (z-score),[19],-0.263
same,glycan array binding signal (z-score),[20],0.109
same,glycan array binding signal (z-score),[21],0.081
